Laboratory results from PubChem BioAssay (EPA / NIEHS).
Results filed as inconclusive are left out. The source made the active and inactive calls. How the source made its calls, unless noted: active means hit-call score of the fitted dose curve at least 0.9, where 1 is the maximum; inactive means score below 0.9.

Experiments:
[1] = ATG_NFI_CIS: Attagene CIS-FACTORIAL HepG2 Assay for human Nuclear Factor I (NFI) (AID 2282989); details: HepG2 cis-regulatory reporter, NFI response element transcription; actives raise or lower the signal
Summary of the method: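 Read-out: reporter mRNA via RT-PCR plus capillary electrophoresis with fluorescence detection. Transiently transfected HepG2 (endogenous TF activity on cis promoters), 24 h compound exposure; gain or loss of signal fitted against DMSO.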

[2] = biological target: Myc proto-oncogene protein (Homo sapiens) (UniProt P01106); experiment: ATG_Myc_CIS: Attagene CIS-FACTORIAL HepG2 Assay for human Myelocytomatosis (Myc) Proto-Oncogene Transcription Factor (AID 2282990); details: HepG2, Attagene cis-reporter transcription factor activity; actives raise or lower the signal
Summary of the method: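 After 24 h chemical treatment of HepG2 cells carrying multiplexed cis-regulated reporter constructs, reporter transcripts quantified by RT-PCR and capillary electrophoresis of fluorescent fragments. Gain or loss fitted against DMSO baseline.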

[3] = ATG_NF_kB_CIS: Attagene CIS-FACTORIAL HepG2 Assay for human Nuclear Factor Kappa B (NF-kB) (AID 2282991); details: HepG2 Attagene cis-factorial NF-kB reporter mRNA; actives raise or lower the signal
Summary of the method: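 Measures mRNA induction of an NF-kB-responsive cis-element reporter in HepG2 cells transfected with multiple reporter units, sampled 24 h post-dosing; quantified by fluorescence after RT-PCR and capillary electrophoresis, fitted for activation or inhibition against DMSO.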

[4] = ATG_NRF2_ARE_CIS: Attagene CIS-FACTORIAL HepG2 Assay for human Nuclear Factor Erythroid 2 Related Factor 2 (NFR2) response to Antioxidant Response Elements (ARE) (AID 2282992); details: HepG2 Attagene ARE/NRF2 reporter, transcription factor activity; actives raise or lower the signal;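 on AC50: reporter mRNA level measured by RT-PCR and capillary electrophoresis fluorescence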
Summary of the method: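 Fluorescence intensity of reporter-specific cDNA fragments, separated by capillary electrophoresis, reflects mRNA induction in transfected HepG2 cells at 24 h. Activity is fitted bidirectionally, DMSO serving as baseline.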

[5] = ATG_Oct_MLP_CIS: Attagene CIS-FACTORIAL HepG2 Assay for human Octamer-Binding Transcription Factor (Oct) (AID 2282993); details: HepG2 Attagene cis-factorial Oct reporter, mRNA; actives raise or lower the signal
Summary of the method: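 Read-out: reporter mRNA via RT-PCR plus capillary electrophoresis of 6-FAM-labelled fragments. Transiently transfected HepG2, 24 h exposure, endogenous TF activity on cis elements. Gain or loss of signal fitted relative to DMSO.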

[6] = biological target: Cellular tumor antigen p53 (Homo sapiens) (UniProt P04637); experiment: ATG_p53_CIS: Attagene CIS-FACTORIAL HepG2 Assay for human p53 Transcription Factor (AID 2282994); details: HepG2 p53 cis-element reporter, Attagene mRNA; actives raise or lower the signal
Summary of the method: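 Transiently transfected HepG2 (multiple cis reporter transcription units); exposure 24 h; reporter RNA via RT-PCR, 6-FAM extension, 2 h HpaI digest at 37 C, CE detection; DMSO baseline.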

[7] = biological target: human Peroxisome Proliferator-activated Receptor alpha (PPARa), PPARA (gene 5465) (UniProt Q07869); experiment: ATG_PPARa_TRANS: Attagene TRANS-FACTORIAL HepG2 Assay for human Peroxisome Proliferator-activated Receptor alpha (PPARa) (AID 2283001; active means hit-call score of the fitted dose curve at least 0.9, where 1 is the maximum)
Summary of the method: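 Reporter transcripts quantified by RT-PCR plus capillary electrophoresis after 24 h treatment, fitted upward relative to DMSO. Cells: human HepG2 transiently carrying multiple GAL4-UAS reporter units driven by NR-Gal4 chimeras.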

[8] = biological target: human Peroxisome Proliferator-activated Receptor delta (PPARd), PPARD (gene 5467) (UniProt Q03181); experiment: ATG_PPARd_TRANS: Attagene TRANS-FACTORIAL HepG2 Assay for human Peroxisome Proliferator-activated Receptor delta (PPARd) (AID 2283002; active means hit-call score of the fitted dose curve at least 0.9, where 1 is the maximum)
Summary of the method: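 Read-out is induced reporter mRNA, quantified by RT-PCR with fluorescent labelling and capillary electrophoresis after 24 h dosing. Cells are HepG2 transiently carrying multiple GAL4-UAS reporter units driven by exogenous NR-GAL4 chimeras; DMSO serves as baseline.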

[9] = biological target: Retinoic acid receptor alpha (Homo sapiens) (UniProt P10276); experiment: ATG_RARa_TRANS: Attagene TRANS-FACTORIAL HepG2 Assay for human Retinoic Acid Receptor alpha (RARa) (AID 2283005; active means hit-call score of the fitted dose curve at least 0.9, where 1 is the maximum)
Summary of the method: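 Reporter transcripts, measured by RT-PCR with fluorescent labeling and capillary electrophoresis after 24 h dosing, reflect activity of an exogenous human RARa–GAL4 fusion in transiently transfected HepG2. Fitted for increase relative to DMSO.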

[10] = biological target: Nuclear receptor subfamily 1 group I member 2 (Homo sapiens) (UniProt O75469); experiment: ATG_PXR_TRANS: Attagene TRANS-FACTORIAL HepG2 Assay for human Pregnane X Receptor (PXR) (AID 2283008; active means hit-call score of the fitted dose curve at least 0.9, where 1 is the maximum)
Summary of the method: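 Transient HepG2 transfectants carrying multiplexed reporter transcription units; PXR activity read through a Gal4 chimera. 24 h exposure. RT-PCR/CE fluorescence; upward curve fit referenced to DMSO.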

[11] = biological target: human Retinoic Acid Receptor gamma (RARg), RARG (gene 5916) (UniProt P13631); experiment: ATG_RARg_TRANS: Attagene TRANS-FACTORIAL HepG2 Assay for human Retinoic Acid Receptor gamma (RARg) (AID 2283009; active means hit-call score of the fitted dose curve at least 0.9, where 1 is the maximum)
Summary of the method: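 Transactivation of exogenous RARg-Gal4 fusion measured as reporter transcript induction after 24 h in transfected HepG2 cells. RNA reverse-transcribed, amplified, fluorescently labeled and resolved by capillary electrophoresis; increase relative to DMSO.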

[12] = BSK_3C_uPAR: BioMAP Diversity Plus: 3C Assay for Urokinase-type plasminogen activator receptor (uPAR) Biomarker Activity (AID 2282998); details: BioMAP 3C HUVEC, uPAR biomarker ELISA; actives raise or lower the signal
Summary of the method: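 HUVEC primary cells; 24 h post-dose; uPAR by ELISA; gain or loss of signal fitted bidirectionally vs DMSO baseline.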

[13] = BSK_3C_VCAM1: BioMAP Diversity Plus: 3C Assay for Vascular cell adhesion molecule 1 (VCAM1) Biomarker Activity (AID 2282999); details: BioMAP 3C HUVEC, VCAM1 ELISA, cytokine-stimulated; actives raise or lower the signal
Summary of the method: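 Activity fitted in both directions relative to DMSO, with ELISA measurement of the surface marker on primary HUVEC (3C) at 24 h post-treatment; parallel SRB staining (0.1% SRB, TCA-fixed, 560 nm) flagged overt cytotoxicity.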

[14] = BSK_4H_Eotaxin3: BioMAP Diversity Plus: 4H Assay for Eotaxin 3 Biomarker Activity (AID 2283000); details: primary human endothelial cells (HUVEC); actives raise or lower the signal;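 further: CCL26 protein level quantified by ELISA in parallel with SRB cytotoxicity check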
Summary of the method: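 ELISA quantitation of CCL26 (Eotaxin-3) protein from chemically dosed human vascular endothelial cells at 24 h; increases and decreases both scored relative to DMSO-treated baseline.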

[15] = read-out: Intercellular Adhesion Molecule 1 (ICAM1), ICAM1 (gene 3383); experiment: BSK_3C_ICAM1: BioMAP Diversity Plus: 3C Assay for Intercellular Adhesion Molecule 1 (ICAM1) Biomarker Activity (AID 2283003); details: primary human endothelial cells (HUVEC); actives raise or lower the signal
Summary of the method: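 ELISA readout of ICAM1 in human umbilical vein endothelial cells in the 3C system, taken 24 h post-dose. Gain or loss of signal versus DMSO was fitted in both directions, with SRB total-protein staining run in parallel.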

[16] = BSK_3C_Proliferation: Cell Proliferation Assessment in the BioMAP Diversity Plus: 3C Assay (AID 2283006); details: primary human endothelial cells (HUVEC)
Summary of the method: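 Proliferation as total protein: sulforhodamine B (0.1%) stain of TCA-fixed subconfluent human umbilical vein endothelial cells, absorbance 560 nm, 48 h after dosing. Activity fitted in both directions against DMSO baseline.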

[17] = biological target: Peroxisome proliferator-activated receptor gamma (Homo sapiens) (UniProt P37231); experiment: ATG_PPARg_TRANS: Attagene TRANS-FACTORIAL HepG2 Assay for human Peroxisome Proliferator-activated Receptor-gamma (PPARg) (AID 2283007; active means hit-call score of the fitted dose curve at least 0.9, where 1 is the maximum)
Summary of the method: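 Gain-of-signal endpoint relative to DMSO, derived from reporter mRNA levels quantified by RT-PCR and capillary electrophoresis. Cells were HepG2 transiently expressing a chimeric NR-Gal4 construct with GAL4-UAS reporters, exposed to chemicals for 24 h.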

[18] = biological target: human RAR-related Orphan Receptor beta (RORb), RORB (gene 6096) (UniProt Q92753); experiment: ATG_RORb_TRANS: Attagene TRANS-FACTORIAL HepG2 Assay for human RAR-related Orphan Receptor beta (RORb) (AID 2283010; active means hit-call score of the fitted dose curve at least 0.9, where 1 is the maximum)
Summary of the method: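 Read-out is reporter mRNA induction, quantified by RT-PCR with fluorescent capillary electrophoresis, 24 h post-dose in transiently transfected HepG2 expressing exogenous NR-Gal4 chimera. Activity fitted upward versus DMSO.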

[19] = BSK_3C_TissueFactor: BioMAP Diversity Plus: 3C Assay for Tissue Factor Biomarker Activity (AID 2282997); details: BioMAP 3C HUVEC, tissue factor biomarker readout; actives raise or lower the signal
Summary of the method: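 In this endothelial system, HUVEC are treated for 24 h and Tissue Factor is assessed by ELISA, normalised to DMSO.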

[20] = biological target: human Retinoic Acid Receptor beta (RARb), RARB (gene 5915) (UniProt P10826); experiment: ATG_RARb_TRANS: Attagene TRANS-FACTORIAL HepG2 Assay for human Retinoic Acid Receptor beta (AID 2283004; active means hit-call score of the fitted dose curve at least 0.9, where 1 is the maximum)
Summary of the method: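 Fluorescent capillary-electrophoresis detection of GAL4-UAS reporter mRNA defines the endpoint, with induction over DMSO-treated wells scored as activity. Transiently transfected human hepatoma HepG2 cells expressing exogenous NR–Gal4 proteins are exposed to test chemicals for 24 h.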

Measured: AC50

Sequence of human Peroxisome Proliferator-activated Receptor alpha (PPARa), PPARA (gene 5465) (Q07869 whole entry, looked up, the tested form may be a part): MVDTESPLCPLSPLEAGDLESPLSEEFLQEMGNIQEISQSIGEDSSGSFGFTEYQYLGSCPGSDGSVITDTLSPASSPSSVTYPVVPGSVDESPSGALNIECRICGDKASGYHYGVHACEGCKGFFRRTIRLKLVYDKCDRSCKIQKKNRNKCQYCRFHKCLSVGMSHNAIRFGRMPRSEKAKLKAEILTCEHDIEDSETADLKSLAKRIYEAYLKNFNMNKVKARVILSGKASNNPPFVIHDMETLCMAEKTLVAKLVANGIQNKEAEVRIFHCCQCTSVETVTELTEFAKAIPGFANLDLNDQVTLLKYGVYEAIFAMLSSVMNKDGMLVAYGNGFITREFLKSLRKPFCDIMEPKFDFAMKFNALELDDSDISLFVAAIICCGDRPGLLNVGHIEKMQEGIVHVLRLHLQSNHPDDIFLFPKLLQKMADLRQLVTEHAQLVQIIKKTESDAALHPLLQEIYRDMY
Sequence of human Peroxisome Proliferator-activated Receptor delta (PPARd), PPARD (gene 5467) (Q03181 whole entry, looked up, the tested form may be a part): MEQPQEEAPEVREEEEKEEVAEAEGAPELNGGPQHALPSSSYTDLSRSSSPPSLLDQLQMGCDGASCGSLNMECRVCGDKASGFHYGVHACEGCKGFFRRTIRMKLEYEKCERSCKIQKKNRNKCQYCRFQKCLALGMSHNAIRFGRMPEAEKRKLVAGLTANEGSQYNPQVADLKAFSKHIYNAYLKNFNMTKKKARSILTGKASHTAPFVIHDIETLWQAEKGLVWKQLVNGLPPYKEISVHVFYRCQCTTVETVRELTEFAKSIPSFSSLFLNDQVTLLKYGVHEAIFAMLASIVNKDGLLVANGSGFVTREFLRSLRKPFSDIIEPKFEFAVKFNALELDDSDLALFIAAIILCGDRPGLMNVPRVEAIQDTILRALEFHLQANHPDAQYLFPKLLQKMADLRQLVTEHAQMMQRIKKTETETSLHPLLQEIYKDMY
Sequence of Nuclear receptor subfamily 1 group I member 2 (Homo sapiens) (O75469 whole entry, looked up, the tested form may be a part): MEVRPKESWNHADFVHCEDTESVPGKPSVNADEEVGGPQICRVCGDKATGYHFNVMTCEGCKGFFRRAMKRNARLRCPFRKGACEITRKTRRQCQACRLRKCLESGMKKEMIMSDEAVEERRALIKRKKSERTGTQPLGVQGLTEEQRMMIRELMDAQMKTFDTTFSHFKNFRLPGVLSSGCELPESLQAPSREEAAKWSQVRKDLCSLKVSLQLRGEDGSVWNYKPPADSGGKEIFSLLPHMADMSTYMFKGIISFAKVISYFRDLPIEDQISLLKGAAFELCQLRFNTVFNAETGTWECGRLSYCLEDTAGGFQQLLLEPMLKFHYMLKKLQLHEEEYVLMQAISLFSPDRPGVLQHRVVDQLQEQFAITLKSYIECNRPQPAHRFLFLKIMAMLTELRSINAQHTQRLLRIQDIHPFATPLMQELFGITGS
Sequence of Cellular tumor antigen p53 (Homo sapiens) (P04637 whole entry, looked up): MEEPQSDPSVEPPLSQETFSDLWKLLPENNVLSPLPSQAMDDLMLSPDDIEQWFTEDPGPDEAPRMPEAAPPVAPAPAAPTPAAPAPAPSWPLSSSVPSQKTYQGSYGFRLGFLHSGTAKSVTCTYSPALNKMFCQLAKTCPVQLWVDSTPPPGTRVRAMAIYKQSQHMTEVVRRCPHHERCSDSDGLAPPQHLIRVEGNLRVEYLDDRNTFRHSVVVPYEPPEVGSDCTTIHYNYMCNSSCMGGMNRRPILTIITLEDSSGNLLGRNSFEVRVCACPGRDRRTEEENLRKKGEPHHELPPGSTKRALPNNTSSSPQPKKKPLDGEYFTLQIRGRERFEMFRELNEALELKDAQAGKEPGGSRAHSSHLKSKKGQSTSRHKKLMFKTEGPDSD
Sequence of Retinoic acid receptor alpha (Homo sapiens) (P10276 whole entry, looked up, the tested form may be a part): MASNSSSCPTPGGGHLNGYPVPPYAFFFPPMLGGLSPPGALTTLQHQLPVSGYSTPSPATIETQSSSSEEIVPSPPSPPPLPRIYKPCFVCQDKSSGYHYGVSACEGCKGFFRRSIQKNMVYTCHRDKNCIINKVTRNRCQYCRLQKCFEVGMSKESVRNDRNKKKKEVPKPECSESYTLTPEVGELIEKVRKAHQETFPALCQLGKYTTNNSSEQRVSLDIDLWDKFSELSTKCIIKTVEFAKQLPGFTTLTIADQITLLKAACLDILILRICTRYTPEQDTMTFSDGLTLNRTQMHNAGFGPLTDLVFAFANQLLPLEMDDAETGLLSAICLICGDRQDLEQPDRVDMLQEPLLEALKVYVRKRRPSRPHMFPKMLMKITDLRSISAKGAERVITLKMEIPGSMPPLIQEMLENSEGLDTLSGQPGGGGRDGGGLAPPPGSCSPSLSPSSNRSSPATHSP
Sequence of human RAR-related Orphan Receptor beta (RORb), RORB (gene 6096) (Q92753 whole entry, looked up, the tested form may be a part): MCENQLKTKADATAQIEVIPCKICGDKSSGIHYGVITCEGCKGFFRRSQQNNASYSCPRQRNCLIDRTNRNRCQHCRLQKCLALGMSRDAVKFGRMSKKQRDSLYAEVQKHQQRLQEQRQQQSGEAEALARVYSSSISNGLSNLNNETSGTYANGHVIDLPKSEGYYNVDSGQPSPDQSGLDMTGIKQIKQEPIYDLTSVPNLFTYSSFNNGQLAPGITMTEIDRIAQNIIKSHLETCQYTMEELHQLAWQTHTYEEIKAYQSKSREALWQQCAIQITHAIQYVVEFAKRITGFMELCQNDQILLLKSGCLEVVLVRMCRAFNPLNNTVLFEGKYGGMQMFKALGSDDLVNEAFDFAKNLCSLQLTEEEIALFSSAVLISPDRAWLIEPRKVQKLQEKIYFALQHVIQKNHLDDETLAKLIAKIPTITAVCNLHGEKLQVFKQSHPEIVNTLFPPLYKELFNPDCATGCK
Sequence of Peroxisome proliferator-activated receptor gamma (Homo sapiens) (P37231 whole entry, looked up, the tested form may be a part): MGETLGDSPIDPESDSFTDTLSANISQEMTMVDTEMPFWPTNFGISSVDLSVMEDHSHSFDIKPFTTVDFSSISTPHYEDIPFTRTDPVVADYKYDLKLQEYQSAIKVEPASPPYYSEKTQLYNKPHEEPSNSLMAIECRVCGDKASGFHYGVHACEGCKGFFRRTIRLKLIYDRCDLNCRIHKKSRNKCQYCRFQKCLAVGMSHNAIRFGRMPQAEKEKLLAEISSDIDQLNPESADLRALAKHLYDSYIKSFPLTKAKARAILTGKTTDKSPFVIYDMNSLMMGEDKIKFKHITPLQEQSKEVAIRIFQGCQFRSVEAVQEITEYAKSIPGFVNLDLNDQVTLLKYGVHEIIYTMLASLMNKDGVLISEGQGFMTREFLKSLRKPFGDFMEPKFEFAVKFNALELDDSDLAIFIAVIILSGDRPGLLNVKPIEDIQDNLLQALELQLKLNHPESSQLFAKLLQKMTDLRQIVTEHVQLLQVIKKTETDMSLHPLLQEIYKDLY
Sequence of Myc proto-oncogene protein (Homo sapiens) (P01106 whole entry, looked up, the tested form may be a part): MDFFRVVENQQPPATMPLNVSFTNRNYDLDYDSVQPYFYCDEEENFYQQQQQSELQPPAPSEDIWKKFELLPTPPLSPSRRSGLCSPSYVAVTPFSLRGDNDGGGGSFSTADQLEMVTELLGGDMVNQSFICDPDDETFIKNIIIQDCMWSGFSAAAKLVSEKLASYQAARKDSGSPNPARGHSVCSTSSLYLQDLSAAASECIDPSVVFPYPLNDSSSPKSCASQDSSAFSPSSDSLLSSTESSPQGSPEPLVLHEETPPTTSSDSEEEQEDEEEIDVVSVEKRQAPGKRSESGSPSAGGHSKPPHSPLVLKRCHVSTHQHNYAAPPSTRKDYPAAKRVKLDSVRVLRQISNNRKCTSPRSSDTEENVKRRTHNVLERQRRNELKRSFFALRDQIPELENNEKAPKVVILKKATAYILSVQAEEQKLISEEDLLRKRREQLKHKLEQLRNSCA
Sequence of human Retinoic Acid Receptor beta (RARb), RARB (gene 5915) (P10826 whole entry, looked up, the tested form may be a part): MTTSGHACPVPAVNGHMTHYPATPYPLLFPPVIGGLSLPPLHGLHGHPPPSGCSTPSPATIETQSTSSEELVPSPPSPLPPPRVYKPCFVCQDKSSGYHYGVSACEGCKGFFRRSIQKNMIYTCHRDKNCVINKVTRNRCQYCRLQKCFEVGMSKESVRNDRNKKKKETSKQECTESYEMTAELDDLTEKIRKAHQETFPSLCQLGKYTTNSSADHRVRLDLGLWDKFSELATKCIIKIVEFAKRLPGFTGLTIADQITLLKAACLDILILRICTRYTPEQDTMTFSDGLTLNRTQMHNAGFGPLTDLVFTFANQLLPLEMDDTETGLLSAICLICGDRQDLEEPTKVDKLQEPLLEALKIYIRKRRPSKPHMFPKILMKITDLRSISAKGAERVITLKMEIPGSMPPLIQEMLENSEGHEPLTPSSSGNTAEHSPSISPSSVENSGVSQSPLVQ
Sequence of human Retinoic Acid Receptor gamma (RARg), RARG (gene 5916) (P13631 whole entry, looked up, the tested form may be a part): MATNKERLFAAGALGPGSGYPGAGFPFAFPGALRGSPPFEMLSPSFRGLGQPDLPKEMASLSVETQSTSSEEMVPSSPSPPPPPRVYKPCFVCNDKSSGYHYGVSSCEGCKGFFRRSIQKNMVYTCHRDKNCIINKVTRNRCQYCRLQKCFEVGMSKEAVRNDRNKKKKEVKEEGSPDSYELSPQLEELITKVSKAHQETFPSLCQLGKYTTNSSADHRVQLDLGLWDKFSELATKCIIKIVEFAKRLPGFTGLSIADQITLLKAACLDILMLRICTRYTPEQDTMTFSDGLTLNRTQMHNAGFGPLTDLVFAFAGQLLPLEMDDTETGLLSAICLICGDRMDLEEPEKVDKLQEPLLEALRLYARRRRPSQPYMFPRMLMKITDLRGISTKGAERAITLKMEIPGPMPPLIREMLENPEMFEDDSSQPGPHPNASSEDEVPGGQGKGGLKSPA

O=c1cc(-c2ccccc2)oc2cc(O)cc(O)c12
inactive: [1] | [2] | [5] | [7] | [8] | [9] | [10] | [11]
active: [3] 12.4 µM | [4] 2.2 µM | [6] 3.66 µM

CC[Si](OC(C)=O)(OC(C)=O)OC(C)=O
inactive: [1] | [2] | [3] | [4] | [5] | [6] | [12] | [13] | [14] | [15] | [16] | [17] | [18]
active: [10] 7.32 µM

Cc1ccc(C(=O)c2cc(O)c(O)c([N+](=O)[O-])c2)cc1
active: [17] 17.5 µM
inactive: [1] | [2] | [3] | [4] | [5] | [6] | [7] | [8] | [10]

Nc1ccc(S(=O)(=O)O)c(N)c1
inactive: [1] | [2] | [3] | [4] | [5] | [6] | [7]

c1ccc2c(c1)c1cccc3ccc4cccc2c4c31
inactive: [1] | [2] | [3] | [4] | [5] | [6] | [19] | [12] | [13] | [14] | [7] | [8] | [15] | [16] | [10] | [18]

O=C(O)c1cccc([N+](=O)[O-])c1
inactive: [1] | [2] | [3] | [4] | [5] | [6] | [7] | [8] | [17] | [10]

N#Cc1ccc(CC(=NNC(=O)Nc2ccc(OC(F)(F)F)cc2)c2cccc(C(F)(F)F)c2)cc1
inactive: [1] | [2] | [3] | [4] | [5] | [6] | [12] | [13] | [14] | [7] | [15] | [16] | [10]

CCc1c(C)cc(N)c(CC)c1N
inactive: [1] | [2] | [3] | [4] | [5] | [6] | [12] | [13] | [14] | [7] | [15] | [16] | [17]
active: [10] 100 µM

CCC(C)CCCC(C)(C)O (stereo not drawn)
inactive: [20]

O=C(O)CCCCCCCC(=O)O
inactive: [20] | [9]

COCCCOc1ccnc(CS(=O)c2nc3ccccc3[nH]2)c1C (stereo not drawn)
inactive: [9]

CC(CC(C)(C)C)CC(C)(C)CC(C)(C)C (stereo not drawn)
inactive: [1] | [2] | [3] | [4] | [5] | [6] | [8] | [17] | [18]
